# According to PubChem BioAssay AID2451 (National Center for Advancing Translational Sciences (NCATS), 2010):
# Among all 290,000 compounds or so, about 2,100 (0.72%) were called active. Where a call stands in place of a potency, no number is given. Inconclusive results (about 4%) are left out. The call rests on the fitted dose curve; in most records, active means well fitted inhibition curve with a large enough effect; inconclusive means small, poorly fitted or top-dose-only effect, or effect the other way; inactive means flat fitted curve, though single readings scatter. The sample as a whole holds a higher share of actives than the screen did.
# Molecular target: Fructose-bisphosphate aldolase (Giardia intestinalis (strain ATCC 50803 / WB clone C6)) (UniProt A8B2U2)
# Experiment: qHTS Assay for Inhibitors of Fructose-1,6-bisphosphate Aldolase from Giardia Lamblia; further: nearly all actives have a fitted effect of over 55% in size
# Settings: purified Giardia FBPA; series mostly up to 59.6 µM
# In short: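 40 nM FBPA preincubated 10 min at RT with compound (up to 57.5 uM final), then substrate plus GAPDH/TPI/NAD/arsenate coupling and diaphorase/resazurin added. Fluorescence read after 20 min at RT, 525/598 nm.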
# Potency means the concentration at half of the fitted maximal effect.
# Chain of Fructose-bisphosphate aldolase (Giardia intestinalis (strain ATCC 50803 / WB clone C6)) (A8B2U2 whole entry, looked up): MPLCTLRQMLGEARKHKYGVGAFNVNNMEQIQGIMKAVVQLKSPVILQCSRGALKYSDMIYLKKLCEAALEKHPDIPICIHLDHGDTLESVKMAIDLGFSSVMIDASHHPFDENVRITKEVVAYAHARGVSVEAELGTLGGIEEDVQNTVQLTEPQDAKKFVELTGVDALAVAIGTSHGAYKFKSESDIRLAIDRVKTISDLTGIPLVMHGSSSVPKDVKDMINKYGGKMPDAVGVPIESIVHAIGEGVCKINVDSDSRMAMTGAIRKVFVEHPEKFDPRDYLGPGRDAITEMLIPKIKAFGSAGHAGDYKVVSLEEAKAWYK
row,Structure (SMILES),Potency
1,CC/C(=N\NC(=O)c1c(C)nc2ccccn12)c1ccc(Cl)cc1,inactive
2,CC(=O)NCCC(=O)Nc1cc(S(=O)(=O)N2CCOCC2)ccc1N1CCOCC1,inactive
3,COc1cc(NC(=O)NCC2CCN(Cc3ccc(C)cc3)CC2)cc(OC)c1OC,inactive
4,CCOC(=O)c1c(-c2ccccc2)oc2cc(Br)c(O)c(C=O)c12,inactive
5,CCOC(=O)C1CCN(C(=O)COc2cccc3ccccc23)CC1,inactive
6,COc1ccc(-c2ccc(C3C4C=CCCC4(C)C(=O)N3Cc3ccccc3)c(F)c2)cc1OC (configuration not stated),inactive
7,O=C(CCN1C(=O)COc2ccccc21)NCCCN1CCN(c2ccc(F)cc2)CC1,inactive
8,CCCN1CCN(CCCNC(=O)CN2C(=O)COc3ccccc32)CC1,inactive
9,Cc1ccc(C(=O)NC2CCN(C(=O)Nc3ccc(F)cc3)CC2)cc1,inactive
10,O=S(=O)(c1ccc(NC(=S)NN=C(C2CC2)C2CC2)cc1)N1CCOCC1,7.06 µM (active)
11,CC(C)c1ccc(S(=O)(=O)N2CCC3(CC2)OCCO3)cc1,inactive
12,Cc1cc(C)n(-c2ccc(Cl)c(C(=O)O)n2)n1,15.8 µM (active)
13,COc1cccc(C(=O)N2C[C@H]3C[C@@H](C2)c2cccc(=O)n2C3)c1,inactive
14,COc1ccc(CNCCc2c[nH]c3ccccc23)cc1OC,17.8 µM (active)
15,O=C(c1cc(C(=O)N2CCN(c3ccc(F)cc3)CC2)cc([N+](=O)[O-])c1)N1CCN(c2ccc(F)cc2)CC1,inactive
16,O=C(Nc1ccccc1Cl)Nc1cccc2cccnc12,inactive

row,Structure (SMILES),Potency
1,COc1ccc2oc(=O)c(C(=O)NCc3ccccn3)cc2c1,inactive
2,CC(=O)N(C1=C(Cl)C(=O)c2ccccc2C1=O)c1ccc(C(=O)O)cc1,2.24 µM (active)
3,CN(C)CCCn1c(=O)n(Cc2ccccc2)c(=O)c2c3c(sc21)CCCCC3,inactive
4,COc1ccc(NC(=O)c2nc(-n3nc(C)cc3C)ccc2Cl)cc1Cl,inactive
5,CS(=O)(=O)N1CCN(C(=O)Cc2ccccc2)CC1,inactive
6,NS(=O)(=O)c1ccc(N=Nc2c(O)[nH]c3ccc(Br)cc23)cc1,inactive
7,O=C(CN1C(=O)COc2ccccc21)Nc1ccc(F)cc1,5.61 µM (active)
8,O=C(CN1CCN(c2ccccc2)CC1)Nc1ccc(F)cc1,inactive
9,CC(=O)c1ccc(N2CCN(S(=O)(=O)c3ccc4c(c3)CC(=O)N4C)CC2)cc1,inactive
10,COc1ccccc1NC(=O)N1C[C@@H]2C[C@@H](C1)c1cccc(=O)n1C2,inactive
11,CCN(CC(=O)NC(=O)NCc1ccccc1)Cc1nc2ccccc2c(=O)[nH]1,17.7 µM (active)
12,CCOc1ccc(N(CC(=O)NCCc2ccc(F)cc2)S(=O)(=O)c2ccccc2)cc1,inactive
13,O=C1CSC(=S)N1c1ccc(O)cc1,inactive
14,CCN(CC(=O)Nc1ccc(S(=O)(=O)N2CCCC2)cc1)CC(=O)Nc1cccc(OC)c1,5 µM (active)
15,CC(C)(c1ccccc1)c1ccc(OCCN)cc1,inactive
16,CCCCc1cc(=O)oc2c(C)c(OCC(=O)N3CCC(C(N)=O)CC3)ccc12,inactive
